# Screening results from PubChem BioAssay.
# Most compounds without a hit are left out; they make up all but 5.7% or so of the library.
# DAX1 inh-1: inhibits human nuclear receptor DAX1. P51843. actives 0.99% (n = 340,000). inhibition, % at 6.75 µM. HEK293 Gal4-DAX1 luciferase reporter, luminescence. AID 504766;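 active = inhibition above the mean over all tested compounds plus 3 SD, cut at about 4.2% in these data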;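 also: 0% = DAX1-transfected cells with DMSO and 100% = empty-vector control cells with DMSO; inhibition shows as a rise in luminescence from relieved DAX1 repression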
# DAX1 inh-2: inhibitors of DAX1 repression of SF-1 activated StAR promoter | inhibition, % at 6.8 µM | actives 1.1% (n = 370,000) | AID 652010 | HEK293T StAR-luciferase reporter, SF-1/DAX-1 repression relief;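 active = inhibition above the mean over all tested compounds plus 3 SD, cut at about 3.6% in these data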;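 also: 0% = DAX-1 cells with DMSO and 100% = cells lacking DAX-1 with DMSO; higher inhibition means more luminescence from relief of DAX-1 repression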
# hgDAF12 agonist: agonists of H. glycines DAF-12 nuclear receptor | actives 1.8% (n = 370,000) | activation, % at 6.8 µM | HEK293 GAL4-hgDAF12 UAS-luciferase reporter, agonist luminescence; normalized to butyrate control;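 active = activation above a cutoff set at the mean of all screened compounds plus 3 SD, cut at about 10% in these data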;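 also: 0% = DMSO wells and 100% = sodium butyrate wells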
# AHR act: human AHR activation. P35869. AHR-responsive luciferase reporter cells, luminescence. activation, % at 5 µM. actives 2.5% (n = 320,000). AID 2796; in the data active = activation above about 47%;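 also: 0% = vehicle wells and 100% = reference agonist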
# Target sequence (P35869 whole entry, looked up): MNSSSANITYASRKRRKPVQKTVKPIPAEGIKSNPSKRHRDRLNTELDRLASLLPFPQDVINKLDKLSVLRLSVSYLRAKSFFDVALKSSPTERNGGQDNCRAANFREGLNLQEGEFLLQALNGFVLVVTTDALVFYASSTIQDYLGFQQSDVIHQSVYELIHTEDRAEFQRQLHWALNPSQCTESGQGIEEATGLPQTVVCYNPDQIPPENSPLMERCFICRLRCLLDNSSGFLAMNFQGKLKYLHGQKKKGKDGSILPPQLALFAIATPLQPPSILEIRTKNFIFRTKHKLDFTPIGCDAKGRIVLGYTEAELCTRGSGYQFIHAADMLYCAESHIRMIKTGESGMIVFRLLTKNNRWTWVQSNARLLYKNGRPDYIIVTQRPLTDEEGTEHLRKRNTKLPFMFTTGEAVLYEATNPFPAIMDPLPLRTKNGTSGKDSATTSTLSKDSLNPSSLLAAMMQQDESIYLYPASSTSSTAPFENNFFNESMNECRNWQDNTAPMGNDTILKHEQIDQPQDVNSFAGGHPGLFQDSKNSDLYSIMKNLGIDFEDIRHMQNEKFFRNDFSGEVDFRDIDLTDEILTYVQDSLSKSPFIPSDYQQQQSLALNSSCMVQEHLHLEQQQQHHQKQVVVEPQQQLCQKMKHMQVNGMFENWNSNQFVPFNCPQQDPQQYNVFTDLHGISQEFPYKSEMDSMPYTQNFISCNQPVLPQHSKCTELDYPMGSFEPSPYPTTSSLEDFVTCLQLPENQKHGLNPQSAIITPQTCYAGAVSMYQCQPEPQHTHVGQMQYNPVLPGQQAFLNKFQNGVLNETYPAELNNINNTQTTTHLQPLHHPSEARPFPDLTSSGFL
# ssDAF-12 act: S. stercoralis DAF-12 activation, primary screen; actives 1% (n = 370,000); AID 652126; HEK293 ssDAF-12/GRIP1 lit1-tk-luc reporter, luminescence; % of 3 µM dafachronic acid response; activation, % at 6.8 µM;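 active = activation above the mean over all tested compounds plus 3 SD, cut at about 0.9% in these data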;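 also: 0% = DMSO-only wells and 100% = 3 µM delta7-dafachronic acid wells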
# hcDAF12 agonist: H. contortus DAF-12 activation, primary screen; HEK293 hcDAF-12 lit1-tk-luc reporter, luminescence; 0% DMSO, 100% Δ7-dafachronic acid; activation, % at 6.8 µM; actives 1.4% (n = 370,000);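 active = activation above the mean of all tested compounds plus 3 SD, cut at about 5.5% in these data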;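 also: 100% = response to 3 µM Δ7-dafachronic acid high control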
# Numbers without * were called inactive; . = no result shown.
SMILES,DAX1 inh-1,DAX1 inh-2,hgDAF12 agonist,AHR act,ssDAF-12 act,hcDAF12 agonist
Cc1ccc(O)c(NC(=O)C2=CC(c3ccco3)=NS(=O)(=O)N2C)c1,0,0,0,14,-1,0
COc1ccc(N(CC(=O)Nc2ccc3c(c2)OCO3)S(=O)(=O)c2ccccc2)c(OC)c1,-2,-2,-2,63*,-1,-2
COc1cc(C(=O)Nc2ccc3c(c2)ncn3C(C)(C)C)cc(OC)c1OC,-1,0,-2,.,-1,-2
CCc1ccc2nc3sc(C(=O)O)cc3cc2c1,0,3,7,13,-1,6.1*
Cc1[nH]nc(Nc2ccc(Br)cc2)c1[N+](=O)[O-],5.6*,1,12*,125*,1.3*,4
Cc1cc(-n2c(SCC(=O)NCc3cccs3)nc3n[nH]c(C)c3c2=N)ccc1Cl,-2,0,-2,70*,-1,-1
Cc1nc(C2COc3ccccc3O2)sc1C(=O)O (configuration not stated),5.5*,2,2,-3,-1,2
COCCn1c(N)c(Sc2ccc(Cl)cc2)c(=O)[nH]c1=O,0,0,1,1,-1,0
C/C(=N\NC(=O)c1ccn(C)n1)c1ccc(NC(=O)C2CCCC2)cc1,6.6*,1,6,14,0,1
C=CCCC(=O)N1CCC(n2nccc2NC(=O)c2ccccc2C)CC1,0,0,0,-2,-1,1
O=C1CC(c2ccccc2Cl)=NN(c2ncnc3ccccc23)C1=O,0,1,0,39,-1,0
Cc1nnc(NC(=O)CSc2nnc3c(n2)[nH]c2ccc(Br)cc23)s1,0,0,1,5,-1,0
COc1cccc(NC(=S)NC(=O)Cc2ccccc2)c1,5.6*,0,1,7,-1,0
CSc1cccc(NC(=S)NC(=O)CCc2ccccc2)c1,1,1,2,54*,0,-1
O=S(=O)(c1ccccc1)C1(C2CC(c3ccccc3)=NO2)CC(O)C1 (configuration not stated),0,0,1,1,-1,-1
CCn1c2ccccc2c2cc(NC(=O)COc3ccccc3OC)ccc21,-1,-2,0,62*,-2,-2
CCCNC(C)(C)COC(=O)c1ccccc1,2,2,1,0,-1,-2
CCN(C(=O)Cn1nc(C)n2c(cc3cc(C)ccc32)c1=O)c1ccccc1,0,0,-3,0,-1,-2
O=C(/C=C\Nc1ccccn1)c1ccc(Cl)cc1,-4,4.2*,7,-2,0,6
O=C(Nc1cccc(S(=O)(=O)N2CCOCC2)c1)c1cnn2c(C(F)F)cc(-c3ccccc3)nc12,5.0*,1,-2,7,-2,0
Cc1ccc(/C=C2/C(=O)c3ccc(C(=O)O)cc3C2=O)o1,3,0,-1,.,-1,2
CCOC(=O)N1CCN(C(=O)CCn2nc(-c3ccccc3)ccc2=O)CC1,4.8*,0,-2,-1,-1,-1
O=C(Nc1ccc2c(c1)OCO2)c1cnccn1,3,2,7,66*,-1,1
CCOC(=O)[C@]12CCC=C1N(Cc1ccccc1)C(=O)[C@H](CC(=O)N1CCSCC1)C2,.,0,-1,.,-1,2
COC(=O)[C@@]12C[C@@H](CC(=O)NCc3ccccc3)C(=O)N(CCc3ccc(OC)c(OC)c3)C1=CCC(C)(C)C2,.,-1,-3,.,-1,-2
SMILES,DAX1 inh-1,DAX1 inh-2,hgDAF12 agonist,AHR act,ssDAF-12 act,hcDAF12 agonist
Cc1cccc2sc(NNC(=O)c3cc(=O)c4ccccc4o3)nc12,0,1,4,67*,1.4*,6.0*
Cc1ccsc1C(=O)NNC(=S)NC1CCCCC1,1,4.1*,4,-4,0,0
CCCCCN(C(=O)CCC(=O)OCC(=O)Nc1cccc(SC)c1)c1c(N)n(CCCC)c(=O)[nH]c1=O,-1,1,4,1,-1,-1
O=C(Nc1ccc2c(c1)OCO2)c1cc(C2CCCCN2S(=O)(=O)Cc2ccccc2)on1 (configuration not stated),.,4.4*,11*,.,-1,4
COc1cccc(CNC(=O)C2CCN(S(=O)(=O)c3ccc4c(c3)CCC(=O)N4)CC2)c1,5.0*,-1,2,-2,-1,0
CCCc1nc2c3ccccc3ccn2c1Cc1ccc(OC)cc1C,.,0,1,.,1.0*,3
Cc1ccc(C)c(C2=CSC3=NCCN23)c1,0,-1,1,12,0,6.2*
CCOC(=O)CN1C=C(c2ccc3ccccc3n2)C(C[N+](=O)[O-])c2ccccc21 (configuration not stated),0,.,.,67*,.,.
COc1ccc(C(=O)Nc2nccs2)cc1OC,2,0,7,35,-1,0
CC(=O)[C@@H]1[C@@H](C(=O)c2ccc(C)cc2)[C@]2(C(=O)Nc3ccccc32)[C@H]2C=Cc3cc(F)ccc3N12,-1,-1,-2,34,0,2
COc1ccccc1CC(=O)Nc1cccc2ccccc12,-1,0,-1,-1,-1,-2
CCN1CCN(C(=O)/C=C/c2ccc(C(C)C)cc2)CC1,0,0,1,0,-1,-1
O=[N+]([O-])c1ccc2nc(SCc3cn4cc(Cl)ccc4n3)[nH]c2c1,0,1,-1,78*,-1,-1
Cc1cc(NC(=O)CCC(=O)N(c2cccc(F)c2)C(C(=O)NC2CCCC2)c2ccc(C)o2)no1 (configuration not stated),2,0,-1,0,-2,-3
C[C@@H]1C=CCCO[C@]12C(=O)N(CC1CC1)c1cccc(Br)c12,.,1,0,.,-2,1
Cc1cc(-c2nnc(SCC(=O)Nc3ccccc3C)n2N)n[nH]1,-1,0,1,6,-1,0
O=[N+]([O-])c1ccc(CSc2nc3ccccc3o2)cc1,1,3.6*,12*,0,1,4
O=[N+]([O-])c1cccc(/C=N/Nc2nc(C(Cl)(Cl)Cl)nc3ccccc23)c1,1,0,-2,54*,0,2
COc1ccc(-c2cc(-c3ccccc3)nc(SCC(=O)Nc3nccs3)c2C#N)cc1,0,0,2,-1,-1,3
NC(=O)c1nsc(C(=O)N(c2ccc(F)cc2)C(C(=O)NCC2CCCO2)c2c[nH]c3ccccc23)c1N (configuration not stated),0,0,-3,74*,-1,-2
O=C(NCC(=O)N1CCOCC1)c1ccc(Cl)cc1,1,1,1,2,-1,-1
O=C(CNC(=O)c1ccccc1F)OCC(=O)c1ccc(Cl)s1,0,-1,-2,0,-1,2
Cc1ccc(-n2nnnc2SCC(=O)NCC2CCCO2)cc1C (configuration not stated),-1,-2,-1,.,-1,-1
O=C(C(=S)N1CCOCC1)c1c[nH]c2ccccc12,0,0,-1,-1,-1,0
CN1CCN(C(=O)/C(=C/c2cn(C)c3ccccc23)NC(=O)c2ccccc2)CC1,0,0,-2,50*,-1,1
CC1CCCCN1C(=O)c1cc(-c2ccc3c(c2)OCO3)on1 (configuration not stated),3,2,11*,42,0,5
NC(=O)CNC(=O)c1ccc(Cl)cc1,5.6*,0,-2,1,-1,-2
